# High-throughput results: PubChem, National Center for Advancing Translational Sciences (NCATS)
# Only some compounds are listed: those with a hit (about 19% of all), similar ones and a draw of the others.
# HT1080NT lethal – kills 2HG-producing HT-1080-NT fibrosarcoma cells. HT-1080-NT fibrosarcoma viability, CellTiter-Glo ATP luminescence, 48 h. Potency, µM (titrated, usually from 46.1 µM), for inactives: top-dose activity, negative = less viability, most hits filed as cytotoxic. hit rate 1.6% among 360,000. AID 686970;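 also: NT is the 2HG producing partner of a matched IDH1 knockdown line; potency is read from the fitted curve at half-maximal effect; 0% = DMSO-treated cells and -100% = media-only wells without cells; nearly all actives have a fitted effect of over 55% in size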
#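 Read-out is CellTiter-Glo luminescence after 10 minutes at room temperature, following 48 hours' compound treatment of HT-1080-NT cells (750 cells/well, RPMI, 5% FBS, 37 degrees C).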
# ELG1 repair inh – blocks ELG1-dependent DNA repair in HEK293T cells; HEK293T ELG1-luciferase reporter, luminescence, 16 h; DNA damage induced by 5-fluorouridine; Potency, µM (top dose mostly 46.1 µM), inactives show top-dose activity change, negative = inhibition, most hits filed as inhibitors; hit rate 2.3% among 330,000; AID 504467; also: potency is read from the fitted curve at half-maximal effect; nearly all actives have a fitted effect of over 55% in size
#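 In this reporter screen, reduction of luminescence relative to DMSO vehicle indicated activity. Compounds and 5-fluorouridine were added together to 2,000 cells per well, incubated for 16 hr at 37 °C, then developed with ONE-Glo.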
# TDP1 cell CPT – growth inhibition of DT40 Tdp1-/-;hTDP1 cells with camptothecin (screen for TDP1 inhibitors); chicken DT40 Tdp1-/-;hTDP1 cells + 20 nM CPT, ATP luminescence, 48 h; Potency, µM (titrated, usually from 46.2 µM), for the others: at the highest dose activity change, negative = growth inhibition, actives largely listed as inhibitors; hit rate 12% among 420,000; also: potency is read from the fitted curve at half-maximal effect; nearly all actives have a fitted effect of over 55% in size
#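 Cell growth measured by CellTiter-Glo luminescence after a minimum 48 h, 37 C compound exposure with 20 nM CPT in Tdp1-knockout DT40 cells stably expressing hTDP1, seeded 400/well; qHTS titration format.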
# DT40 TDP1 no CPT – qHTS for Inhibitors of human tyrosyl-DNA phosphodiesterase 1 (TDP1): qHTS in cells in absence of CPT; DT40 Tdp1-/- hTDP1 cells, no CPT, ATP luminescence, 48 h; Potency, µM (doses to about 46.2 µM), without a hit: at the top dose activity change, negative = growth inhibition, usual class: inhibitors; hit rate 15% among 420,000; AID 686978, 2013; also: potency is read from the fitted curve at half-maximal effect; nearly all actives have a fitted effect of over 55% in size
#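 Luminescent ATP content (CellTiter-Glo) served as the growth readout. Knockout chicken DT40 cells expressing human TDP1 were exposed to compounds without camptothecin for a minimum 48 hr at 37 °C.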
# IL-1B inflam inh – blocks inflammasome-driven IL-1 beta release. AID 743279. activity change, % at 57.5 µM. hit rate 4.7% among 360,000. THP-1 LPS/ATP IL-1B secretion, AlphaLISA, 16 h; active compounds read low; in the data active = activity change below about -50%; inconclusive = mostly about -30% to -49%
#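 Secreted IL-1B measured by AlphaLISA bead assay after 16 h compound exposure of THP-1 cells; compounds (final up to 57.5 uM) added 1 h before LPS (250 ng/mL) and ATP (1.25 mM) stimulation; lower signal means less secretion.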
# HT1080 IDH1KD tx – toxicity to HT-1080 IDH1 knockdown cells (counter line); AID 686971; Potency, µM (highest dose often 46.1 µM), for inactives: at the top dose activity, negative = toxicity, actives largely listed as cytotoxic; HT-1080 IDH1 knockdown viability, ATP luminescence, 48 h; hit rate 2% among 360,000;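 also: potency is read from the fitted curve at half-maximal effect; 0% = DMSO wells and -100% = cell-free medium wells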
#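 Cytotoxicity counter-line: IDH1KD HT-1080, 48 h, CellTiter-Glo. Curves classed by r2, magnitude and activity.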
# Active calls of the source: *; i = inactive; ? = inconclusive; nt = not tested or not shown; [ ] = dose if it differs, or a comment. Unless noted, calls follow the shape of the dose curve; as a rule, active = well fitted curve in the direction sought with a large enough effect; inconclusive = small, poorly fitted or top-dose-only effect, or another doubt; inactive = no such curve, though single readings can be large; an effect the other way counts as inactive or inconclusive. Unless noted, % is scaled to controls: 0 for no effect and ±100 for the full control effect.
SMILES,HT1080NT lethal,ELG1 repair inh,TDP1 cell CPT,DT40 TDP1 no CPT,IL-1B inflam inh,HT1080 IDH1KD tx
COc1ccc(-c2noc(CSc3nc4ccccc4[nH]3)n2)cc1OC,nt,nt,23.1µM*,18.4µM*,nt,nt
Cc1cc(C)cc(NC(=S)NCc2cccs2)c1,-9.0%,-0.4%,14.6µM*,?,0.0,-1.1%
CC(C)Cc1ccc(C(C)CC2=CCC(CN(C)C)C2=O)cc1 (configuration not stated),?,nt,4.61µM*,4.61µM*,0.0,?
CCOC(=O)N1CCC2(CC1)C(C#N)=C(N)Oc1c2c(C)nn1-c1cccc(Cl)c1,-4.3%,-0.5%,16.4µM*,18.4µM*,-6.3,?
O=C(CN1C(=O)c2cccc3cccc(c23)C1=O)N1CCN(Cc2ccc3c(c2)OCO3)CC1,-3.3%,?,20.6µM*,18.4µM*,-6.4,2.4%
CCCNC(=O)C1(C)CCN1C(=O)c1ccccc1CCc1ccccc1 (configuration not stated),?,nt,?,?,0.6,0.4%
O=C(Nc1ccc(Cl)cc1)NC1(C(=O)NCCCN2CCOCC2)CCCCC1,3.4%,?,-0.4%,-29.6%,13.5,12.6%
C[C@@H]1CN([C@H](C)CO)C(=O)CCCn2nncc2CO[C@@H]1CN(C)S(=O)(=O)c1ccccc1F,-3.5%,nt,-6.5%,?,12.7,-2.9%
Cc1ccc(N/C(N)=N/c2nc(C)cc(N3CCCCC3)n2)c(C)c1,14.6µM*,16.4µM*,2.31µM*,2.59µM*,-103.0*,?
COc1ccc(C(=O)NNC(=S)NC(=O)c2cccs2)cc1,?,-23.2%,14.6µM*,?,90.5,?
COc1cc(Cl)c(C)cc1NC(=O)c1cnn(-c2ccc(C)cc2)c1-n1cccc1,nt,nt,2.2%,-7.2%,nt,nt
Cc1nc2cnc(N3CCN(C)CC3)nc2n(-c2ccccc2)c1=O,nt,nt,9.7%,-15.0%,nt,nt
Cc1nc(N2CCOCC2)c2c(C(=O)NCCc3ccccc3)c(C)oc2n1,nt,nt,13.6%,-8.0%,nt,nt
CCN(CC)c1ccc(/C=N/NC(=O)c2c(-c3ccccc3)noc2C)cc1,-22.4%,?,-25.1%,?,29.3,-3.8%
Cn1c(N=Nc2ccccc2)nc2ccccc21,8.2µM*,?,8.2µM*,7.31µM*,0.0,10.3µM*
CC(C)n1ncc2c(C(=O)NCC(=O)Nc3ccccc3Br)cc(C3CC3)nc21,-0.2%,?,?,?,-14.5,0.1%
Cc1ccc(S(=O)(=O)N(CC(=O)NCCSc2ccc(Cl)cc2)c2cccc(Cl)c2)cc1,nt,nt,?,20.6µM*,nt,nt
O=C1CC(c2cccs2)Cc2nc(NC(=O)C3CC3)ncc21 (configuration not stated),-7.6%,0.8%,1.9%,-7.3%,-14.6,10.7%
CCc1ccc(-c2ccc(SCC(=O)NCC3CCCO3)nn2)cc1 (configuration not stated),-14.4%,?,19.6%,-11.2%,-3.6,-11.0%
O=C(NC1CCCCC1)c1ccc2ccccc2c1O,-18.6%,nt,?,14.6µM*,-61.4*,-0.4%
O=C(NCc1ccccc1Cl)C1CCN(S(=O)(=O)c2ccc(-n3cnnn3)cc2)CC1,-17.6%,?,0.4%,-10.8%,-11.5,-1.8%
CCC(=O)N1CCc2cc(Br)cc(S(=O)(=O)CCC(=O)Nc3ccc(CC)cc3)c21,nt,nt,-8.5%,0.4%,nt,nt
CCCC(C)(C)C(=O)N1CCC1(C)C(=O)NS(=O)(=O)c1cccc(Cl)c1 (configuration not stated),-0.9%,nt,-20.4%,-7.1%,34.1,?
COC(=O)N1[C@H](C)C=C[C@]1(Cc1ccccc1)C(=O)NCCCNc1ncc(C(F)(F)F)cc1Cl,-2.2%,nt,?,?,-6.1,-4.2%
COc1ccccc1NC1=C(Cl)C(=O)N(c2ccccc2)C1=O,7.1%,5.0%,7.5%,2.8%,23.0,19.2%
SMILES,HT1080NT lethal,ELG1 repair inh,TDP1 cell CPT,DT40 TDP1 no CPT,IL-1B inflam inh,HT1080 IDH1KD tx
COc1ccccc1CCn1c(=O)c(-c2cccs2)nc2cncnc21,nt,nt,6.4%,-1.4%,nt,nt
CCCCCCC(=O)Nc1ccc(C(=O)N/N=C/c2cccnc2)cc1,23.1µM*,-18.2%,-13.1%,-5.2%,7.7,8.2µM*
Cc1cc(C)nc(-n2nc(C)cc2NC(=O)CNCc2ccccc2)n1,1.0%,1.5%,-28.6%,?,35.5,-3.8%
Cn1c(C(=O)N2CCN(Cc3ccc4c(c3)OCO4)CC2)cc2c(=O)n(C)c3ccccc3c21,-28.2%,?,?,?,-27.4,-17.8%
Cc1ccc2c(c1)S(=O)(=O)c1ccc3ccccc3c1N2,15.1%,nt,-1.4%,1.7%,8.9,2.1%
CC/C=C/C(=O)N1CC2(CC(c3cccc(NC(=O)COc4ccc(Cl)cc4)c3)=NO2)C[C@H]1C(N)=O (some centres not stated),-0.4%,16.4µM*,29.1µM*,?,?,-2.5%
CC1CC(C)CN(C(=O)c2cc(S(=O)(=O)N3CCCCC3)ccc2Cl)C1 (configuration not stated),-2.1%,-9.2%,16.4µM*,14.6µM*,47.6,0.3%
CCOc1ccccc1NC(=O)c1ccc2c(c1)CCCN2S(C)(=O)=O,nt,nt,-4.8%,-15.3%,nt,nt
O=C(Nc1ccccc1)c1cccnc1NCCc1ccccc1,-1.9%,2.0%,?,16.4µM*,-8.4,4.8%
COc1ccccc1-n1cnc2sc(-c3ccccc3)cc2c1=O,21.5%,?,?,11.6µM*,-21.8,11.2%
C=Cc1ccc(C(=O)N2CCc3c(cnc(C)c3CNC(=O)c3ccc4c(c3)OCO4)C2)cc1,nt,nt,-1.1%[9.04 µM],-19.3%,nt,nt
